A selection: hits, their analogues and other compounds. The true share with any hit is near 3.2%.
SKN-1 block: suppressors of acrylamide-induced Pgst-4::GFP reporter in worms, primary screen, SKN-1 inhibitor project, whole organism, uHTS, GFP/RFP fluorescence ratio, strain VP596 | C. elegans VP596 Pgst-4::GFP/RFP ratio, 24 h | inhibition, % at 21.8 µM | AID 624304, 2012 | 360,000 compounds, 0.49% hits;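 active means interference check ratio from 0.5 to 1.5 plus GFP to RFP signal ratio inhibition reaching or exceeding a fixed threshold, cut at about 30% in these data, passing the limit was not always enough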
MEKK2wt PB1 HTS: modulators of MEK5 binding to wildtype MEKK2, primary screen, biochemical, multiplex bead flow cytometry, Alexa488-MEK5. 290,000 compounds, 1.1% hits. Mitogen-activated protein kinase kinase kinase 2 (Homo sapiens), Q9Y2U5. binding response (% of control), % at 10 µM. Alexa488-MEK5 binding to MEKK2 WT; actives lie on both sides; in the data active means binding response below about 67% or above about 130%
MEKK2 mut-MEK5: MEK5 binding signal on mutant MEKK2 PB1, primary screen, biochemical, multiplex bead flow cytometry, Alexa488-MEK5; percent response, % at 10 µM; AID 1530, 2009; 290,000 compounds, 0.35% hits; Alexa488-MEK5 binding to MEKK2 mutant; in the data active means percent response above about 24%, passing the limit was not always enough
MEKK3 PB1 HTS: modulators of MEKK3-MEK5 PB1 binding, primary screen, biochemical, wildtype MEKK3, multiplex bead flow cytometry, Alexa488-MEK5; AID 1529, 2009; Mitogen-activated protein kinase kinase kinase 3 (Homo sapiens), Q99759; bead-based flow cytometry, Alexa488-MEK5 binding to MEKK3; actives lie on both sides; 0 = blocked by unlabeled MEK5, 100 = vehicle; 290,000 compounds, 1.4% hits; binding response (% of control), % at 10 µM;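 active means binding response more than 3 SD above or below the average of its plate-row segment, actives on both sides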;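 further: Alexa488 bead fluorescence after subtracting the streptavidin-only scavenger bead signal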
Target sequence (Q99759 whole entry, looked up): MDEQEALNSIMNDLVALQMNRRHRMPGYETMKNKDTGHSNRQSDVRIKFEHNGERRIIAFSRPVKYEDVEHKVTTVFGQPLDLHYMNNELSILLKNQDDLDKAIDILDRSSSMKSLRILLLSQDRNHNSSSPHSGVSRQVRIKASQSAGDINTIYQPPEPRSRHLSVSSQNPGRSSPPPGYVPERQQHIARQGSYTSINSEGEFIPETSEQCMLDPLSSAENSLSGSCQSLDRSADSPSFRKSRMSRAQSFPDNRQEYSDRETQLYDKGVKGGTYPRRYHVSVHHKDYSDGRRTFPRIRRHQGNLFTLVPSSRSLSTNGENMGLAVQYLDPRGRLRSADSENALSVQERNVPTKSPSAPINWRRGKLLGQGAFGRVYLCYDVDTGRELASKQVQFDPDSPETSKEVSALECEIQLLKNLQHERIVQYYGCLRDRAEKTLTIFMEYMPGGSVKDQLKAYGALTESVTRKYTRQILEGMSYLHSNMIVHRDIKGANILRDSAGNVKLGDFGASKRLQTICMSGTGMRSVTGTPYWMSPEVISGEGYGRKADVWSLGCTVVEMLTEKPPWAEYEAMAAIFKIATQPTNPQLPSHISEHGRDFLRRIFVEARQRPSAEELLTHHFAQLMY
CendR NRP1 mod: modulators of CendR peptide binding to NRP-1, primary screen, biochemical, fluorescence polarization, uHTS; Neuropilin-1 (Homo sapiens), O14786; FAM-RPARPAR peptide binding to NRP-1; 360,000 compounds, 0.85% hits; inhibition, % at 25 µM;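 active means inhibition or corrected inhibition above about 18%, plus a signal ratio from 0.5 to 1.5, limit read from the data, passing the limit was not always enough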
MEKK2wt confirm: modulators of MEK5 binding to wildtype MEKK2, confirmation, biochemical, single concentration, multiplex bead flow cytometry | Alexa488-MEK5 binding to MEKK2 WT; actives lie on both sides | 5,900 compounds, 2.4% hits | binding response (% of control), % at 10 µM | shares compounds with MEKK3 PB1 HTS; in the data active means binding response below about 16% or above about 210%; inactive means in between
MEKK2mut confirm: mutant MEKK2 PB1-MEK5 binding signal retest – biochemical, single concentration, multiplex bead flow cytometry, confirmation | shares compounds with MEKK3 PB1 HTS | Alexa488-MEK5 binding to MEKK2 mutant | percent response, % at 10 µM | 5,900 compounds, 2% hits; in the data active means percent response mostly above about 71%, no sharp cut-off; inactive means mostly below about 38%;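 further: higher means compound restores mutant binding toward wildtype level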
MEKK3 confirm: MEKK3 wild-type PB1 binding to MEK5, inhibitors, confirmation, biochemical, bead multiplex flow cytometry, single concentration, wildtype; shares compounds with MEKK3 PB1 HTS; Alexa488-MEK5 binding to MEKK3; hits give low values; binding response (% of control), % at 10 µM; 5,900 compounds, 1.8% hits;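 active means binding response below 72% of control, or above a set upper limit, though filed actives all read lower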;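 further: 100% = DMSO only wells and 0% = binding blocked by excess unlabeled MEK5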
The depositor's hits bear a star; nt = not tested or not shown; [ ] = remark or other dose.

SMILES	SKN-1 block	MEKK2wt PB1 HTS	MEKK2 mut-MEK5	MEKK3 PB1 HTS	CendR NRP1 mod	MEKK2wt confirm	MEKK2mut confirm	MEKK3 confirm
CC(CCc1ccccc1)NCc1cccc2ccccc12 (stereo not drawn)	-11	135*	8	113	-1	119	12	104
Cc1ccc(CNC(=O)COC(=O)CSc2ccc(Br)cc2C)cc1	-1	107	0	130*	8	103	-1	105
CC1=NN(c2ccccc2)C(=O)C1N=Nc1ccccc1 (stereo not drawn)	9	103	-2	107	-4	nt	nt	nt
Cc1cc(N/C=C/C(=O)c2cccs2)ccc1F	21	100	-5	98	-9	nt	nt	nt
Cc1ccc(NC(=O)COc2coc(CN3CCN(c4ccccc4)CC3)cc2=O)cc1	14	nt	nt	nt	6	nt	nt	nt
O=C(CSc1nccc(=O)[nH]1)c1cc2ccccc2o1	-2	102	1	112	-15	nt	nt	nt
COc1ccc(C(O)(C(=O)NNc2ccc(C)cc2)c2cccs2)cc1 (stereo not drawn)	-11	115	5	122*	4	101	-1	106
CNCc1ccccc1Sc1cccc2ccccc12	6	122	2	154*	6	125	12	104
Cc1ncc(CO)c(/C=N/NC(=O)c2ccoc2C)c1O	7	nt	nt	nt	3	nt	nt	nt
CCc1nccn1-c1cc(C(C)(C)C)nc2c(-c3ccc(Cl)cc3)cnn12	13	110	1	151*	11	102	0	99
CN(C)CCn1cnc2c(c1=N)C(c1ccccc1)c1ccc3ccccc3c1O2 (stereo not drawn)	-11	142*	17	106	8	149	23	99
C=CCOc1ccc(-c2n[nH]c(=S)o2)cc1	14	112	0	131*	3	94	-2	98
COc1ccc(/C=N/NC(=O)c2[nH]c3ccc(Br)cc3c2-c2ccccc2)cc1	6	103	0	147*	1	96	-7	101
O=C(Nc1ccc(S(=O)(=O)N2CCOCC2)cc1)C1CCCCC1	10	102	3	101	3	nt	nt	nt
CCOCCCNC(=S)N1CCN(c2nc(-c3ccccc3)cs2)CC1	-2	106	6	101	11	nt	nt	nt
Cc1ccccc1OCCCC(=O)Nc1ccc(Br)cc1	-7	0.0*[inhibitor]	-21	0.0*[inhibitor]	-3	112	8	109
COc1ccc(-c2nn(-c3ccccc3)cc2C(=O)OCC(=O)c2ccc(C)c([N+](=O)[O-])c2)cc1	2	104	4	102	-7	nt	nt	nt
CCCCN(C(=O)c1cccc(-n2cnnn2)c1)c1c(N)n(CCCC)c(=O)[nH]c1=O	3	nt	nt	nt	-8	nt	nt	nt
Cc1c(C(=O)NCc2ccc3c(c2)OCO3)sc(=O)n1Cc1ccc(-c2ccccc2)cc1	-14	nt	nt	nt	-4	nt	nt	nt
CCOC(=O)c1c(CSC(=N)N)n(-c2ccc(C)cc2)c2cc(Br)c(OC(C)=O)cc12	-17	232*	70*	102	3	212*	55	108
COc1cccc(-c2nc(Cc3ccc(OC)c(OC)c3)no2)c1	1	-6.0*[inhibitor]	1	96	20	99	-2	97
Cc1cccc(Cc2c(C)nc3nc(SCC(=O)NCc4ccco4)nn3c2C)c1	13	122	7	126*	-5	102	-1	101
C/C(N)=C(/C#N)C(=O)COC(=O)C1CCN(S(=O)(=O)c2cccs2)CC1	23	nt	nt	nt	1	nt	nt	nt
Cc1cc(C)nc(NS(=O)(=O)c2ccccc2)n1	-1	100	1	104	-3	nt	nt	nt
CCN(c1ccccc1)S(=O)(=O)c1cc(NC(=O)Nc2ccccc2C#N)ccc1Cl	1	108	0	133*	12	106	3	102
SMILES	SKN-1 block	MEKK2wt PB1 HTS	MEKK2 mut-MEK5	MEKK3 PB1 HTS	CendR NRP1 mod	MEKK2wt confirm	MEKK2mut confirm	MEKK3 confirm
Cc1ccc(-c2nc3ccccc3n3nnnc23)cc1	5	86	-6	82*[inhibitor]	11	98	-10	101
COC(=O)[C@]12CCCCC=C1N(CCC1=CCCCC1)C(=O)[C@H](CC(=O)N1CCOCC1)C2	2	nt	nt	nt	6	nt	nt	nt
Cc1ccc2c(c1)CO[C@]21O[C@H](CCO)C[C@H](O)[C@H]1O	-5	nt	nt	nt	-7	nt	nt	nt
O=C(C(=O)N1CCC(c2ccccc2)CC1)c1cccc([N+](=O)[O-])c1	11	nt	nt	nt	-6	nt	nt	nt
CCc1nc2c(OCc3ccccc3)cccn2c1N(Cc1ccccc1)C(C)=O	8	nt	nt	nt	1	nt	nt	nt
CC1CC2=C(C(=O)O1)C(c1ccccc1)Nc1ccccc1N2 (stereo not drawn)	8	98	-1	79	-2	nt	nt	nt
COc1ccc(-c2nc(NC(=O)Cn3c(=O)oc4ccccc43)sc2C)cc1	13	112	1	143*	-20	101	1	108
CC1(C)CC(=O)C(C=NCCN2CCN(C(=S)Nc3ccccc3)CC2)=C(O)C1	-9	3.0*[inhibitor]	-14	3.0*[inhibitor]	-1	102	5	103
Cc1oc(-c2ccccc2Cl)nc1CS(=O)CC(=O)NCc1ccc2c(c1)OCO2 (stereo not drawn)	-10	99	5	102	10	nt	nt	nt
Cc1ccc2[nH]c(=O)c(CN(Cc3cccnc3)Cc3nnnn3CCN3CCOCC3)cc2c1	10	2.0*[inhibitor]	-41	2.0*[inhibitor]	1	101	1	101
O=C(Nc1cc(C(F)(F)F)ccc1Cl)C(NCc1ccccc1)c1ccccc1 (stereo not drawn)	13	107	-1	101	-3	nt	nt	nt
Oc1ccc(C[C@H]2CNC(=S)N2CC2CCCN2C[C@H](Cc2ccc(O)cc2)N2C[C@H](Cc3ccc(O)cc3)N(CC3CCCCCC3)C2=S)cc1 (stereo partly drawn)	4	nt	nt	nt	3	nt	nt	nt
